The text below walks through data of PubChem BioAssay (Tox21).

Inconclusive results are not listed. Unmarked numbers belong to inactive results. Active and inactive are the calls of the source. The call rests on the fitted dose curve; in most records, active means well fitted cell-killing curve with a large enough effect in the repeat runs; inconclusive means weak or mixed curves; inactive means no such curve, though single readings can be large or run the other way. Residues, ends and D or L forms follow the SMILES beside them.
On the % scale 0 is the no-effect control and ±100 the full control effect.

The experiment can be described thus: qHTS assay to identify small molecule antagonists of the peroxisome proliferator-activated receptor delta (PPARd) signaling pathway - cell viability counter screen (AID 743213). Further: nearly all actives have a fitted effect of over 50% in size. The conditions noted are these: PPARd-bla HEK293H viability, CellTiter-Glo luminescence, 17 h; series mostly up to 62 µM; viability change, negative = cytotoxic: at the top concentration. The text has this: U.S. Tox21 Program National Center for Advancing Translational Sciences [NCATS] NIH Chemical Genomics Center [NCGC] U.S. Environmental Protection Agency [EPA] National Institutes of Environmental Health Sciences [NIEHS] National Toxicology Program [NTP] U.S. Food and Drug Administration [FDA] Tox21 Assay Overview: The peroxisome proliferator-activated receptors (PPARs) are lipid-activated transcription factors of the nuclear receptor superfamily with three distinct subtypes namely PPAR alpha, PPAR delta (PPARd) and PPAR gamma. All these subtypes heterodimerizes with Retinoid X receptor (RXR) and have different physiological functions. […] To identify the compounds that inhibit PPAR-delta signaling, GeneBLAzer PPAR delta UAS-bla HEK293H cell line (Invitrogen, Carlsbad, CA, USA) containing a beta-lactamase reporter gene under the control of an Upstream Activator Sequence (UAS) was used to screen the Tox21 compound library. The cytotoxicity of the Tox21 compound library against the PPARd-bla cell line was tested in parallel by measuring the cell viability using CellTiter-Glo assay (Promega, Madison, WI) in the same wells.
Tox21 Assay Protocol Summary: PPARd-bla cells were dispensed at 3000 cells/5uL/well in 1536-well black wall/clear bottom plates using a Multidrop Combi (Thermo Fisher Scientific, Waltham, MA) dispenser. After the assay plates were incubated at 37 C and 5% CO2 for 5 h, 23 nL of compounds dissolved in DMSO, positive controls or DMSO only was transferred to the assay plate by a Pintool station (Kalypsys, San Diego, CA), followed by addition of 1ul L165041 (300 nM, final concentration in the wells). The assay plates were incubated at 37 C for 17 h, and then 1 uL of LiveBLAzerTM B/G FRET substrate was added using a Bioraptr Flying Reagent Dispenser (FRD) workstation (Beckman Coulter, Indianapolis, IN, USA). The assay plates were incubated at room temperature for 2 h and fluorescence intensity was measured by an Envision plate reader (PerkinElmer, Shelton, CT). For cell viability readout that measures cytotoxicity, 3 ul/well of CellTiter-Glo reagent was added into the assay plates using a Bioraptr FRD. After 30 min incubation at room temperature, the luminescence intensity in the plates was measured using a ViewLux plate reader (PerkinElmer).
As for `O=S(=O)(O)c1ccc2cc(O)ccc2c1`, the compound was called inactive.

`O=C(O)CCCCCCCC(=O)O`: the outcome was inactive.

With `CNC[C@H](O)c1cccc(O)c1`, the compound was classed as inactive.

Regarding `CCCCC(CC)COC(=O)/C=C/c1ccc(OC)cc1` (stereo not given), the “viability change, negative = cytotoxic” value is 28.7%.

As for `Cn1c(=O)c2[nH]cnc2n(C)c1=O`, the call was inactive.

For `O=C(O)c1cc(N=Nc2ccc(S(=O)(=O)Nc3ccccn3)cc2)ccc1O`, the call was inactive.

Take `Cc1ccc(S(=O)(=O)NC(=O)NN2CCCCCC2)cc1`: the call was inactive.

Consider `O=C1CN(/N=C/c2ccc([N+](=O)[O-])o2)C(=O)N1`, for which the outcome was inactive.

On to `O=c1cc[nH]c(=S)[nH]1`, for which the call was inactive.

`O=C(c1ccccc1)c1ccccc1`: the compound was classed as inactive.

`C1N2CN3CN1CN(C2)C3`: the compound was called inactive.

For the compound `Cc1cc(=O)[nH]c(=S)[nH]1`, the outcome was inactive.

For `OC(Cn1cncn1)(Cn1cncn1)c1ccc(F)cc1F`, the compound was called inactive.

`O=C(O)c1[nH]n(-c2ccc(S(=O)(=O)O)cc2)c(=O)c1N=Nc1ccc(S(=O)(=O)O)cc1`: the outcome was inactive.

As for `Cc1ccccc1C(OCCN(C)C)c1ccccc1` (stereo not given), the “viability change, negative = cytotoxic” value was -16.8%.

Turning to `Cn1cc[nH]c1=S`, the call was inactive.

As to `CC(O)CO` (stereo not given), the outcome was inactive.

With `NNC(=O)c1ccncc1`, the result was inactive.

For the compound `CCCCCCCCCCCCCCCC(=O)O`, the compound was called inactive.

Regarding `CCCC(O)C(CC)CO` (stereo not given), the compound was classed as inactive.

For the compound `NC(N)=O`, the outcome was inactive.

For the compound `Cc1cc(=O)n(-c2ccccc2)n1C`, the compound was called inactive.

Consider `CC1(C)[C@@H]2CC[C@@]1(C)C(=O)C2`, for which the call was inactive.

As for `Oc1ccc(/C=C/c2cc(O)cc(O)c2)cc1`, the “viability change, negative = cytotoxic” value is 16.4% [at 80.4 µM].

Take `NC(=O)NC1NC(=O)NC1=O` (stereo not given): the outcome was inactive.

As to `Nc1ccc(O)c(C(=O)O)c1`, the outcome was inactive.

Turning to `Nc1ccn([C@H]2CC[C@@H](CO)O2)c(=O)n1`, the call was inactive.

Regarding `COC(=O)[C@H](Cc1ccccc1)NC(=O)[C@@H](N)CC(=O)O` (H-Asp-Phe-OMe), the result was inactive.

Turning to `CCC1(c2ccccc2)C(=O)NCNC1=O`, the call was inactive.

On to `O=C(O)/C=C\C(=O)O`, for which the compound was classed as inactive.

Consider `NC(N)=NC(=O)c1nc(Cl)c(N)nc1N`, for which the outcome was inactive.

`C/C=C/c1ccc(OC)cc1`: the compound was classed as inactive.

Consider `c1ccc2[nH]ccc2c1`, for which the compound was called inactive.

Consider `CC(C)(Oc1ccc(C2CC2(Cl)Cl)cc1)C(=O)O` (stereo not given), for which the compound was classed as inactive.

As for `NC(=O)c1ccccc1O`, the compound was classed as inactive.

For the compound `N=C(N)c1ccc(OCCCCCOc2ccc(C(=N)N)cc2)cc1`, the compound was classed as inactive.

As for `O=S(=O)(O)NC1CCCCC1`, the compound was classed as inactive.

For the compound `Cc1noc(NS(=O)(=O)c2ccc(N)cc2)c1C`, the compound was called inactive.

On to `NS(=O)(=O)c1cc(C(=O)O)c(NCc2ccco2)cc1Cl`, for which the result was inactive.

On to `Cc1cn([C@H]2C[C@H](N=[N+]=[N-])[C@@H](CO)O2)c(=O)[nH]c1=O`, for which the result was inactive.
